# Records with an inconclusive call do not appear. A number with no mark means an inactive call. Activity calls are given as the source filed them. The call rests on the fitted dose curve; in most records, active means well fitted inhibition curve with a large enough effect in the signal ratio in the repeat runs; inconclusive means weak or mixed curves, or effect the other way; inactive means flat fitted curve, though single readings scatter; the % refers to the signal ratio.
# Test: qHTS assay for small molecule disruptors of the mitochondrial membrane potential (AID 720635)
# Conditions: HepG2 mitochondrial membrane potential, Mito-MPS dye ratio; series mostly up to 83.2 µM; ratio activity, negative = MMP loss: at the top concentration
# Excerpt: U.S. Tox21 Program National Center for Advancing Translational Sciences [NCATS] NIH Chemical Genomics Center [NCGC] U.S. Environmental Protection Agency [EPA] National Institutes of Environmental Health Sciences [NIEHS] National Toxicology Program [NTP] U.S. Food and Drug Administration [FDA] Tox21 Assay Overview: Mitochondrial membrane potential (MMP), one of the parameters for mitochondrial function, is generated by mitochondrial electron transport chain that creates an electrochemical gradient by a series of redox reactions. This gradient drives the synthesis of ATP, a crucial molecule for various cellular processes. Measuring MMP in living cells is commonly used to assess the effect of chemicals on mitochondrial function. […] The dye accumulates in the mitochondria of healthy cells as aggregates, with red fluorescence. The mitochondrial potential collapses and the dye can no longer accumulate in the mitochondria and remains in the cytoplasm in monomers, with green fluorescence.
# Tox21 Assay Protocol Summary: 2,000 HepG2 cells in 5 uL/well were dispensed into black, clear-bottom 1536-well plates using a Multidrop Combi (Thermo Scientific) dispenser. The assay plates were incubated overnight at 37C to allow cells to attach to the wells, followed by the transfer of 23 nL compound or DMSO vehicle by a pin tool (Kalypsys). The plates were incubated for 1 hr at 37C and 5% CO2, followed by the addition of 5 uL of 2X Mito-MPS dye (BD Biosciences) into each well using Flying Reagent Dispenser (Aurora Discovery) and then following 30 min incubation at 37C. Fluorescence intensity (490nm excitation and 535nm emission for monomers; and 540nm excitation and 590nm emissions for aggregates) was measured using an Envision plate reader.
# On the % scale 0 is the no-effect control and ±100 the full control effect; potency means the concentration at half of the fitted maximal effect.
SMILES,"ratio activity, negative = MMP loss",Potency
CC1=CC(=O)CCC1,28.4%,
O=C(O)c1ccccc1S,-13.6%,
NC(N)=NS(=O)(=O)c1ccc(N)cc1,-9.3% [at 39.1 µM],
CC(C)CCCCCCN,16.3%,
C=CCOc1nc(OCC=C)nc(OCC=C)n1,17.4%,
Cc1nccn1CC1CCc2c(c3ccccc3n2C)C1=O (stereo not given),,inactive
CCCCCCCCCCCCCCCCCC(=O)OCCCCCCCCCCCCCC(C)C,-8.95%,
CCCCC=O,17.1%,
CCCCCCCCCCCl,23.1% [at 95.3 µM],
CO[Si](CCCNCCC[Si](OC)(OC)OC)(OC)OC,15.1%,
COCc1ccc(COC)cc1,15.6%,
CCC(C(=O)NC(N)=O)c1ccccc1 (stereo not given),,inactive
CC(=O)O[C@H](CC(=O)[O-])C[N+](C)(C)C,12.4%,
C[N+](C)(C)CC[N+]1(C)Cc2c(Cl)c(Cl)c(Cl)c(Cl)c2C1,-1.9%,
NC(=S)Nc1cccc2ccccc12,-26.9% [at 8.08 µM],
CSc1ccc(C=O)cc1,18.3%,
CCCC=O,14.3%,
FC(F)(F)C(F)(F)C(F)(F)C(F)(F)C(F)(F)C(F)(F)C(F)(F)C(F)(F)C(F)(F)C(F)(F)F,21.5% [at 8.08 µM],
CC(C)=CCC/C(C)=C/C(=O)O,8.52%,
C1C2OC2C2C1C1CC2C2OC12 (stereo not given),16.5% [at 95.3 µM],

SMILES,"ratio activity, negative = MMP loss",Potency
Nc1[nH]c(=O)ncc1F,-7.85% [at 39.1 µM],
COc1ccc(NC(C)=O)cc1,5.59% [at 95.3 µM],
CCCCCC[C@@H](CCC)C(=O)O,8.89%,
C(=C(c1ccccc1)c1ccccc1)c1ccccc1,,30.6 µM (active)
COC(C(=O)O)c1ccccc1 (stereo not given),11.5%,
OCCN1C[C@H](O)[C@@H](O)[C@H](O)[C@H]1CO,10.3%,
CC1CCN(CCCC(=O)c2ccc(F)cc2)CC1,-7.37%,
CCCc1ccc(N)cc1,-11.3%,
CC(=O)NC(Cc1ccccc1)C(=O)O (stereo not given),-11.6%,
CCCCCN(CCCCC)C(=O)C(CCC(=O)O)NC(=O)c1ccc(Cl)c(Cl)c1 (stereo not given),11.8%,
CCCCCCCCCCCCCCC,21.9%,
CN(C)CCn1nnnc1SCC1=C(C(=O)O)N2C(=O)[C@@H](NC(=O)Cc3csc(N)n3)[C@H]2SC1,-12.8% [at 39.1 µM],
C=C(C)C(=O)NCCC[N+](C)(C)C,21.1%,
c1ccc2cnncc2c1,15.3%,
O=C(O)/C=C/c1ccc(/C=C/C(=O)O)cc1,-15.1%,
N#CCc1ccccc1[N+](=O)[O-],15.7%,
CC(C)N1C(=O)c2ccccc2C1=O,11.3%,
C#CC(C)(O)CC(C)C (stereo not given),-5.96%,
C=CCSCC1Nc2cc(Cl)c(S(N)(=O)=O)cc2S(=O)(=O)N1 (stereo not given),13.5%,
NC1CCN(c2cccc(Cl)n2)CC1,16.3%,
